In paper PMC13494018:
Values without a mark were called inactive. The rule behind the calls is not given here.

molecular target: CD276, Q5ZPR3
Sequence (Q5ZPR3 whole entry): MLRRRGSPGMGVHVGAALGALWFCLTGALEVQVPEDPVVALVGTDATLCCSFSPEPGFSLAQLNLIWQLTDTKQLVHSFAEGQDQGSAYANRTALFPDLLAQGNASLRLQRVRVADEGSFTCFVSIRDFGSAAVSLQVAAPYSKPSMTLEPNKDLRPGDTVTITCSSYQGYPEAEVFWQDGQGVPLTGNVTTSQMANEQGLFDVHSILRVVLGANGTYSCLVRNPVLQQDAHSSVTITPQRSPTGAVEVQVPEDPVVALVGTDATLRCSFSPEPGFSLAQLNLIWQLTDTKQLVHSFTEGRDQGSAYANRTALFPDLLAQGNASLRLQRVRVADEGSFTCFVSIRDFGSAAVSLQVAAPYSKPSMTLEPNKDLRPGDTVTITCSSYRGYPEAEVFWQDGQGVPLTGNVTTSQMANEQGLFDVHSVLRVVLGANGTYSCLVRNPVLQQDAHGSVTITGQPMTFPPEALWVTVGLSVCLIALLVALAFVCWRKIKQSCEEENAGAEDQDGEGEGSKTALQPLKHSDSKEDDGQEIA

Binder	binding in a display sort
design_620_fbd04095-bef7-46a9-992d-f2cb8915922f_1915_dldesign_0_cycle1_af2pred (protein) NEDLKKAAELAKKAAQLAPQPEAAEVAAKAAEAAEKAVGPELGNYALALATLPPAARALGMSNLATSLEKLV	not found
design_620_fbd04095-bef7-46a9-992d-f2cb8915922f_1927_dldesign_0_cycle1_af2pred (protein) AAAQAALEKMKALAEQALAEIKALSQKDQASIDQGIAVLSRTVTELMTAANQYPEVAAQYAQLAVDLLEQSSKYIRAGRARVAAKEAA	not found
design_620_fbd04095-bef7-46a9-992d-f2cb8915922f_1950_dldesign_0_cycle1_af2pred (protein) GVAETLKRNLEAAERILKEGEELFETDPAAGAAKFKSAELLATGVVATAEADPSVPEEILKRAKELAKRAKEALEEAEKKVEELKA	not found
design_620_fbd04095-bef7-46a9-992d-f2cb8915922f_1968_dldesign_0_cycle1_af2pred (protein) DAAVQAAVAAGQAAAERARETGERAREAGDEETAARLEALAQSVDILADGAAATKDAHAAATLQTLVRQAEREVEEAERRLEA	not found
design_620_fbd04095-bef7-46a9-992d-f2cb8915922f_2025_dldesign_0_cycle1_af2pred (protein) GLAEVLRASGLALEAYELAEKLAKENPEEGRKAFQEAARLSLRAAARALAIARAFPEIAEFALRLAQRLVELAAEAAEKARELEA	not found
design_620_fbd04095-bef7-46a9-992d-f2cb8915922f_2199_dldesign_0_cycle1_af2pred (protein) AEAAAQAARASVAAARAAVKDARRIAENAKTPEQLESAKKVLEVARALAEDAERNAKAAGDEELVKLAEEARKEAEEAEKKVREKAEE	not found
design_620_fbd04095-bef7-46a9-992d-f2cb8915922f_2241_dldesign_0_cycle1_af2pred (protein) AEKVRELADQMVAIAREAAEKGLSPAEIGAANGQVVDLLEEAYRLAKESGASQEVLDYLNAKNAEANRLLLAAQRA	not found
design_620_fbd04095-bef7-46a9-992d-f2cb8915922f_2277_dldesign_0_cycle1_af2pred (protein) GAAAERAALRDAALAEVDALLAAGAAAAAAAASPVAALLDAHRAAAEVIARLRERDPAAGEEVAAEAQARFSALLRQASASVVA	not found
design_620_fbd04095-bef7-46a9-992d-f2cb8915922f_2282_dldesign_0_cycle1_af2pred (protein) AAAEGQALVKQATAYAEEALRLAREGGDPEEVAAKLNLAATYAIKAMNLPATQAQGAKVMDYLGEVAREVAAIRAARAAA	not found
design_620_fbd04095-bef7-46a9-992d-f2cb8915922f_2334_dldesign_0_cycle1_af2pred (protein) LTEEEQKELIIDTIKGLAESAKQFAKASGDPELAKQAEKVAELAKKAIEVTKKGTLEDGVKALSEVSKATMEVAKAA	not found
design_620_fbd04095-bef7-46a9-992d-f2cb8915922f_2412_dldesign_0_cycle1_af2pred (protein) ADGSRLTEAFRVAAEARRVGEEAGKLLGEEALEEAERAAAELRRLLAAAMRAMAAGTGADEAVNAALDAARAALAEFEERLKEAR	not found
design_620_fbd04095-bef7-46a9-992d-f2cb8915922f_2436_dldesign_0_cycle1_af2pred (protein) EAAKEAEKAYKEAKEAAAAALAAADAAADKVPATAVDVLKRTVTANLKQAEKALKAGDAKAVKAQKKQLELLKEGAAAAA	not found
design_621_7e0052dc-ae49-49a0-b99f-9f3ee649cc2f_121_dldesign_0_cycle1_af2pred (protein) EEAERKARTAELLKEAIHLGFRGIAVGPEYIKEGAKKLEEAAKLLPEKKPLLEKMAELAKKAAESTPTEALQLTLEMIEIAKEVVE	not found
design_621_7e0052dc-ae49-49a0-b99f-9f3ee649cc2f_147_dldesign_0_cycle1_af2pred (protein) MEAAAEIALKTAKAMTKSAVAAAEAGNLEDARQIAETAKEILEATAKKVSPELAKKLKEAAKKATAEAEAAVKAAAARLAA	not found
design_621_7e0052dc-ae49-49a0-b99f-9f3ee649cc2f_162_dldesign_0_cycle1_af2pred (protein) MGELFAALIEAMRLASEAARLAKAGEKEEAKEKLEKALKLVGEVAKATGTTAIYDETAKKAEASSLEEAARAVMSGAAKIISEAAKKA	not found
design_621_7e0052dc-ae49-49a0-b99f-9f3ee649cc2f_216_dldesign_0_cycle1_af2pred (protein) RMAEVAERIRRTAEEVREGDAETAVRLAAEVLELARREGNEASAHLAANALRAARAGDVERAVVYLEAAAEITALS	not found
design_621_7e0052dc-ae49-49a0-b99f-9f3ee649cc2f_282_dldesign_0_cycle1_af2pred (protein) ARAKIVEAAKKAAKEAEAATTRGEVLVALAKAAAVFNRVGDAAGAARVSAAIVQATQLDAAEAKKLAVEVLTAIAEEAA	not found
design_621_7e0052dc-ae49-49a0-b99f-9f3ee649cc2f_290_dldesign_0_cycle1_af2pred (protein) AAAALERAARIALAAAKAMLRTAEATGNAAAAAVAADLAAYAAATARAAGPALAPLAAEAEAVEARARALAA	not found
design_621_7e0052dc-ae49-49a0-b99f-9f3ee649cc2f_375_dldesign_0_cycle1_af2pred (protein) SQAAQIALNAAKSLAENIKKYAEVMSEEEAKGAIELLYDLAKYAKKEDPELGKKAEKIAEEAKKYVEKVFKEKKEEEEK	not found
